# Measurements reported in PubChem BioAssay (Tox21).
# Several values for one entry are separate records, joined by “and”; a condition that tells them apart may be missing. Equal entries are not always repeated. Inconclusive results are not listed. A call without a number means that no potency is given here. Some compounds were tested as several samples or in several runs, with calls that do not always agree. Activity calls are given as the source filed them. Calls come from the whole dose curve; as a rule, active = well fitted curve in the direction sought with a large enough effect in the repeat runs; inconclusive = weak or mixed curves; inactive = no such curve, though single readings can be large; an effect the other way counts as inactive or inconclusive.
# How the values were obtained:
# [1] = qHTS RealTime-Glo MT Cell Viability Assay in HEK293 cells - 16 hour (AID 1224872); note: nearly all actives have a fitted effect of over 50% in size; for activity change, negative = cytotoxicity: top concentration of the series differs between compounds
# Procedure, shortened: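 Viability tracked continuously by luminescence as live cells reduce a prosubstrate for NanoLuc; HEK293 cells preincubated 5 h, compound-treated at 37 C, and read at 0, 8, 16, 24, 32 and 40 h.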
# [2] = qHTS RealTime-Glo MT Cell Viability Assay in HepG2 cells - 8 hour (AID 1224873); note: nearly all actives have a fitted effect of over 55% in size
# Procedure, shortened: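 Real-time viability: cells seeded at 600 per well together with NanoLuc and cell-permeant prosubstrate, compounds added after 5 h incubation. Luminescence tracked at 0, 8, 16, 24, 32 and 40 h of exposure.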
# [3] = qHTS RealTime-Glo MT Cell Viability Assay in HEK293 cells - 40 hour (AID 1224874); details: RealTime-Glo luminescence; max response: stronger effect = lower value; note: nearly all actives have a fitted effect of over 50% in size
# Procedure, shortened: (§1)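 Measured as luminescence from the same continuously cultured HEK293 wells at successive time points (0, 8, 16, 24, 32, 40 h) after compound addition. Reagent present from seeding; dosing at 5 h; incubation 37 C.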
# [4] = A CellTox Green Cytotoxicity Assay to monitor cytotoxicity in HepG2 cells - 16 hour (AID 1224876); note: nearly all actives have a fitted effect of over 45% in size
# Procedure, shortened: (§2)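 Fluorescent DNA-binding dye, 600 HepG2 cells/well, 5 h preincubation then compound in DMSO; same plates read at 0–40 h, 37 C.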
# [5] = qHTS RealTime-Glo MT Cell Viability Assay in HepG2 cells - 32 hour (AID 1224877); note: nearly all actives have a fitted effect of over 55% in size
# Procedure, shortened: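 Viability was tracked continuously by NanoLuc luminescence from prosubstrate reduced by living HepG2 cells, at successive time points over 40 h of compound exposure. Cells with reagent were preincubated 5 h at 37 °C before compound addition.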
# [6] = A CellTox Green Cytotoxicity Assay to monitor cytotoxicity in HepG2 cells - 24 hour (AID 1224878); note: nearly all actives have a fitted effect of over 45% in size
# Procedure, shortened: as §2
# [7] = A CellTox Green Cytotoxicity Assay to monitor cytotoxicity in HepG2 cells - 40 hour (AID 1224879); note: nearly all actives have a fitted effect of over 40% in size
# Procedure, shortened: as §2
# [8] = qHTS RealTime-Glo MT Cell Viability Assay in HEK293 cells - 0 hour (AID 1224880); note: nearly all actives have a fitted effect of over 45% in size; for activity change, negative = cytotoxicity: top concentration of the series differs between compounds
# Procedure, shortened: as §1
# [9] = A CellTox Green Cytotoxicity Assay to monitor cytotoxicity in HEK293 cells - 24 hour (AID 1224875); note: nearly all actives have a fitted effect of over 45% in size; for activity change: series mostly up to about 77 µM
# Procedure, shortened: (§3)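 Homogeneous no-lysis format: HEK293 cell suspension mixed with CellTox Green reagent, seeded, incubated 5 h at 37 C/5% CO2, then dosed by pintool with compound in DMSO.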
# [10] = A CellTox Green Cytotoxicity Assay to monitor cytotoxicity in HEK293 cells - 32 hour (AID 1224881); note: nearly all actives have a fitted effect of over 40% in size
# Procedure, shortened: as §3
# Potency is the fitted concentration of half-maximal effect.
smiles,measurement,setting,value
CCOC(=O)CC(=O)CCl,Potency,[1],38.9 µM (active)
same,Potency,[2],inactive
same,Potency,[3],43.6 µM (active)
same,Potency,[4],inactive
same,Potency,[5],inactive
same,Potency,[6],inactive
same,Potency,[7],inactive
same,Potency,[8],inactive
O=C1C=CC(=O)c2ccccc21,Potency,[1],5.49 µM (active)
same,Potency,[2],17.4 µM (active)
same,Potency,[3],4.9 µM (active)
same,Potency,[9],6.92 µM (active)
same,Potency,[4],13.8 µM (active)
same,Potency,[5],24.5 µM (active)
same,Potency,[7],12.3 µM (active)
same,Potency,[8],12.3 µM (active)
same,Potency,[10],6.16 µM (active)
N#CCc1ccc(Cl)cc1,Potency,[1],inactive
same,Potency,[2],inactive
same,max response,[3],1.31% (inactive)
same,Potency,[9],inactive
same,Potency,[4],inactive
same,Potency,[5],inactive
same,Potency,[7],inactive
same,Potency,[10],inactive
CCC[CH2][Sn]([CH2]CCC)([CH2]CCC)[O]C(=O)c1ccccc1,Potency,[1],0.436 µM (active)
same,Potency,[2],0.776 µM (active)
same,Potency,[3],0.389 µM (active)
same,Potency,[9],1.95 µM (active)
same,Potency,[4],0.692 µM (active)
same,Potency,[5],0.436 µM (active)
same,Potency,[7],0.549 µM (active)
same,Potency,[10],0.977 µM (active)
CCCN(CCC)CCc1c[nH]c2ccccc12,Potency,[1],inactive
same,Potency,[2],inactive
same,max response,[3],-15.2% (inactive)
same,Potency,[9],inactive
same,Potency,[4],inactive
same,Potency,[5],inactive
same,Potency,[6],inactive
same,Potency,[10],inactive
ClC1=C(Cl)[C@]2(Cl)[C@H]3[C@H]([C@H]4C=C[C@H]3C4)[C@@]1(Cl)C2(Cl)Cl,Potency,[1],inactive
same,Potency,[2],inactive
same,max response,[3],-13.1% (inactive)
same,Potency,[9],inactive
same,Potency,[4],inactive
same,Potency,[5],inactive
same,Potency,[7],inactive
same,Potency,[8],inactive
CCSC(C)CC1CC(=O)C(/C(CC)=N/OC/C=C/Cl)=C(O)C1 (stereo not given),Potency,[1],inactive
same,Potency,[2],inactive
same,max response,[3],0.0447% (inactive)
same,Potency,[9],inactive
same,Potency,[5],inactive
same,Potency,[7],inactive
same,Potency,[8],inactive
same,Potency,[10],inactive
CCOP(=S)(OCC)OC(Cl)C(Cl)(Cl)Cl (stereo not given),Potency,[1],inactive
same,Potency,[2],inactive
same,max response,[3],-10.7% (inactive)
same,Potency,[4],inactive
same,Potency,[5],inactive
same,Potency,[6],inactive
same,Potency,[7],inactive
same,Potency,[8],inactive
CC(=O)c1ccc(-c2ccccc2)cc1,Potency,[1],inactive
same,Potency,[2],inactive
same,max response,[3],-11.1% (inactive)
same,Potency,[9],inactive
same,Potency,[4],inactive
same,Potency,[5],inactive
same,Potency,[7],inactive
same,Potency,[8],inactive
same,Potency,[10],inactive
CNC(C)Cc1ccc2c(c1)OCO2 (stereo not given),Potency,[1],inactive
same,Potency,[2],inactive
same,max response,[3],-1.8% (inactive)
same,Potency,[9],inactive
same,Potency,[4],inactive
same,Potency,[5],inactive
same,Potency,[7],inactive
same,Potency,[8],inactive
same,Potency,[10],inactive
Brc1c(Br)c(Br)c(Oc2c(Br)c(Br)c(Br)c(Br)c2Br)c(Br)c1Br,"activity change, negative = cytotoxicity",[1],3.04% [at 15.8 µM] (inactive)
same,"viability change, negative = cytotoxic",[2],5% [at 15.8 µM] (inactive)
same,max response,[3],1.84% (inactive)
same,activity change,[9],"-3.29% [at 15.8 µM, stronger effect = higher value] (inactive)"
same,"activity change, negative = cytotoxic",[5],-3.04% [at 15.8 µM] (inactive)
same,cytotoxicity increase,[7],1.89% [at 15.8 µM] (inactive)
same,"activity change, negative = cytotoxicity",[8],-0.353% [at 15.8 µM] (inactive)
same,cytotoxicity increase,[10],-3.94% [at 15.8 µM] (inactive)
CCOCCOC(C)=O,Potency,[1],inactive
same,Potency,[2],inactive
same,max response,[3],4.22% (inactive)
same,Potency,[9],inactive
same,Potency,[5],inactive
same,Potency,[6],inactive
same,Potency,[7],inactive
same,Potency,[10],inactive
CC(C)C(=O)Cl,Potency,[1],inactive
same,Potency,[2],inactive
same,max response,[3],0.629% (inactive)
same,Potency,[9],inactive
same,Potency,[5],inactive
same,Potency,[6],inactive
same,Potency,[7],inactive
same,Potency,[10],inactive
COC[C@H](C)N(C(=O)CCl)c1c(C)csc1C,Potency,[1],inactive
same,Potency,[2],inactive
same,max response,[3],19.6% (inactive)
same,Potency,[9],inactive
same,Potency,[5],inactive
same,Potency,[6],inactive
same,Potency,[7],inactive
same,Potency,[8],inactive
same,Potency,[10],inactive
CC(C)C1CCC(Cc2ccc(Cl)cc2)C1(O)Cn1cncn1 (stereo not given),Potency,[1],12.2 µM (active)
same,Potency,[2],24.3 µM (active)
same,Potency,[3],10.9 µM (active)
same,Potency,[9],24.3 µM (active)
same,Potency,[4],48.5 µM (active)
same,Potency,[5],48.5 µM (active)
same,Potency,[7],43.2 µM (active)
same,Potency,[8],inactive
same,Potency,[10],34.3 µM (active)
CC(C)N1C(=O)N(c2ccccc2)CSC1=NC(C)(C)C,Potency,[1],19.5 µM (active)
same,Potency,[2],inactive
same,Potency,[3],21.9 µM (active)
same,Potency,[9],inactive
same,Potency,[4],inactive
same,Potency,[5],inactive
same,Potency,[7],inactive
same,Potency,[8],inactive
same,Potency,[10],inactive
SCc1ccco1,Potency,[1],inactive
same,Potency,[2],inactive
same,max response,[3],-11.9% (inactive)
same,Potency,[9],inactive
same,Potency,[5],inactive
same,Potency,[6],inactive
same,Potency,[7],inactive
same,Potency,[8],inactive
same,Potency,[10],inactive
NC(=O)CCl,Potency,[1],inactive
same,Potency,[2],inactive
same,max response,[3],11.6% (inactive)
same,Potency,[9],inactive
same,Potency,[4],inactive
same,Potency,[5],inactive
same,Potency,[7],inactive
same,Potency,[8],inactive
same,Potency,[10],inactive
Cc1cc(Cl)ccc1O[C@H](C)C(=O)O,Potency,[1],inactive
same,Potency,[2],inactive
same,max response,[3],-1.32% (inactive)
same,Potency,[9],inactive
same,Potency,[4],inactive
same,Potency,[5],inactive
same,Potency,[7],inactive
same,Potency,[8],inactive
same,Potency,[10],inactive
CN(C)C(=S)S,Potency,[1],1.94 µM (active) and 12.3 µM (active)
same,Potency,[2],inactive
same,Potency,[3],11.2 µM (active) and 1.73 µM (active) and 9.77 µM (active)
same,Potency,[4],inactive and 34.7 µM (active)
same,Potency,[5],inactive and 9.77 µM (active)
same,Potency,[6],22.3 µM (active) and 5.45 µM (active) and 15.5 µM (active)
same,Potency,[7],15.8 µM (active) and 4.86 µM (active) and 11 µM (active)
same,Potency,[8],inactive
same,Potency,[10],8.88 µM (active) and 3.07 µM (active) and 6.92 µM (active)
